Bioassay records (PubChem BioAssay)
Compounds with a hit are over-represented: about 9.3% of the library has one in this group of screens.
Vaccinia mCherry: vaccinia inhibition (mCherry reporter). AID 720579. hit rate 0.63% among 310,000. Vaccinia virus mCherry reporter infection, fluorescence. Potency, µM (titrated, usually from 36.5 µM), actives largely listed as inhibitors; calls by dose curve; tested in A549 cells; note: nearly all actives have a fitted effect of over 35% in size
HCV inh: inhibitors of hepatitis C virus infection; Huh7.5.1 HCVcc-Cre infection, luciferase reporter, 44 h; Potency, µM (top dose mostly 41.8 µM), most hits filed as inhibitors; hit rate 3.4% among 340,000
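Whole-lifecycle infectious HCVcc-Cre system; cells 1,000/well, compound then virus (~0.5 moi) added 4 h after plating, 44 h culture. Luciferase read 15 sec following 15 min substrate incubation, room temp.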
Sm TGR block: inhibitors of Schistosoma mansoni thioredoxin glutathione reductase; Q962Y6; purified TGR, DTNB reduction, TNB absorbance 405 nm; hit rate 3% among 360,000; Potency, µM (top dose mostly 114 µM), most hits filed as inhibitors; note: nearly all actives have a fitted effect of over 60% in size
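Kinetic colorimetric format: TGR-catalysed, NADPH-driven DTNB reduction monitored via TNB absorbance. Enzyme dispensed at 20 nM; compound exposure 15 min at room temperature before reaction start.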
FMDV inh: antivirals against foot and mouth disease virus. FMDV antiviral cell-based qHTS. Potency, µM (titrated, usually from 57.9 µM), usual class: inhibitors. hit rate 1.2% among 410,000. AID 1159524; calls by dose curve; tested in HEK293T cells; note: read-out not given here; nearly all actives have a fitted effect of over 45% in size
VACV Venus inh: inhibitors of vaccinia virus (Venus reporter). Vaccinia virus Venus reporter expression, fluorescence. Potency, µM (top dose mostly 36.5 µM), usual class: inhibitors. hit rate 0.46% among 330,000; calls by dose curve; tested in A549 cells; note: nearly all actives have a fitted effect of over 30% in size
HCMV antiviral: blocks human cytomegalovirus replication; HFF cells, HCMV-luciferase reporter, 72 h; active compounds read low; activity change, negative = inhibition, % at 57.5 µM; hit rate 4.5% among 410,000; AID 1259415; in the data active = activity change below about -60%; inconclusive = no clear call, values can overlap the other calls; inactive = above about -39%
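Screen run at 2 compound doses on HFFs infected with reporter HCMV, MOI 1 PFU/cell. Luciferase activity from cell lysates at 72 h post infection gave inhibition relative to buffer-only and Salinomycin wells.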
Each line names hits and unclear results; the compound was inactive in the other large screens. Unless noted, calls come from the whole dose curve; as a rule, active = well fitted curve in the direction sought with a large enough effect; inconclusive = small, poorly fitted or top-dose-only effect, or another doubt; inactive = no such curve, though single readings can be large; an effect the other way counts as inactive or inconclusive.

O=C1NCCN1CCNc1nc(NCc2ccccc2)nc2ccsc12	Vaccinia mCherry inconclusive, VACV Venus inh inconclusive (no result: HCV inh, Sm TGR block)
COc1ccc(/C=N/Nc2cc(C)nc(-n3nc(C)cc3C)n2)c(OC)c1	Vaccinia mCherry 6.31µM, HCV inh inconclusive, FMDV inh 28.2µM, VACV Venus inh inconclusive, HCMV antiviral -98.2
O=C(CSc1nnc(-c2ccncc2)n1Cc1ccco1)c1ccc(Cl)cc1	Sm TGR block 0.89µM
COc1cccc2cc(C(=O)N(Cc3cccs3)CC3CCCO3)c(=O)oc12 (stereo not drawn)	HCMV antiviral inconclusive (no result: Vaccinia mCherry, VACV Venus inh)
COc1ccc(CCNc2ccc(C(CC(N)=O)NC(=O)c3ccc(Br)cc3)cc2[N+](=O)[O-])cc1 (stereo not drawn)	VACV Venus inh 13µM, HCMV antiviral -72
CCOC(=O)c1ccccc1NC(=O)c1sc2nc3n(c(=O)c2c1C)CCCC3	Sm TGR block 45µM (no result: HCV inh)
O=C(CN1CCOCC1)N1CCN(c2ccc3ccccc3n2)CC1	none (no result: Vaccinia mCherry, HCV inh, FMDV inh, VACV Venus inh, HCMV antiviral)
Cc1cc2oc(=O)c(CC(=O)O)c(C)c2c2occ(C(C)(C)C)c12	none
Cc1onc(C(=O)NCCc2ccccc2)c1[N+](=O)[O-]	Sm TGR block inconclusive
O=S(=O)(Nc1cccc2cccnc12)c1ccccc1	Vaccinia mCherry 10µM, HCV inh inconclusive, FMDV inh inconclusive, VACV Venus inh 13µM, HCMV antiviral -101
CCCCn1c(-c2csc3c2CCCC3)n[nH]c1=S	none (no result: Vaccinia mCherry, VACV Venus inh)
O=C(/C=C/c1ccc2c(c1)OCO2)NCc1ccco1	Sm TGR block 39.8µM
O=C1NC(=O)C(=Cc2ccc(-c3ccc(Cl)cc3)o2)C(=O)N1	Sm TGR block inconclusive, FMDV inh 32µM, VACV Venus inh inconclusive (no result: HCMV antiviral)
COc1ccc(/C=C/C(=O)c2ccc3c4c(cccc24)CC3)cc1OC	Vaccinia mCherry inconclusive, HCV inh inconclusive, FMDV inh 18µM, VACV Venus inh inconclusive, HCMV antiviral inconclusive
COc1cccc(/C=N/NC(=O)C(=O)N/N=C/c2cccc(OC)c2O)c1O	none
COc1ccc(C(=O)c2ccc3oc(-c4ccc(OC)cc4)c(C#CCCO)c3c2)cc1	HCV inh inconclusive, VACV Venus inh inconclusive (no result: Sm TGR block)
COc1ccc(/C=C/c2onc(C)c2S(=O)(=O)N2CCC(C(=O)N3CCCCCC3)CC2)cc1	Vaccinia mCherry inconclusive, HCV inh inconclusive, VACV Venus inh inconclusive, HCMV antiviral -69.0
COc1cc(C(C(=O)NC2CCCCC2)N(Cc2cccs2)C(=O)Cc2c[nH]c3ccccc23)cc(OC)c1OC (stereo not drawn)	HCV inh inconclusive, FMDV inh inconclusive, HCMV antiviral -79 (no result: Vaccinia mCherry, VACV Venus inh)
COc1ccc2nc(SCCOC(=O)Nc3ccc(Cl)cc3)nc(C)c2c1	HCV inh inconclusive
COc1cccc(/C=N/NC(=O)c2ccoc2C)c1O	Vaccinia mCherry 4.5µM, HCV inh 10µM, VACV Venus inh inconclusive, HCMV antiviral -82
Cc1cc(O)c(C=O)c(O)c1C(=O)O	none (no result: HCV inh, Sm TGR block, HCMV antiviral)
Cc1ccc(-c2nc3c(c(=O)[nH]c(=O)n3Cc3ccccc3)n2C)o1	Sm TGR block 3.55µM, HCMV antiviral inconclusive
COc1cc(OC)cc(-c2oc3cccnc3c2C#CCCO)c1	Vaccinia mCherry inconclusive, HCV inh 7.1µM, Sm TGR block inconclusive, VACV Venus inh inconclusive
O=C(NCSc1ccnc(SCNC(=O)c2ccccc2)n1)c1ccccc1	Sm TGR block inconclusive
COCCn1c(C)cc(C(=O)Cn2nc(C(=O)O)c3ccccc3c2=O)c1C	none (no result: Vaccinia mCherry, VACV Venus inh)
O=C(Cn1nnc(-c2ccccc2)n1)NC1CCS(=O)(=O)C1 (stereo not drawn)	none
CCC(Sc1nc2cc(OC)c(OC)cc2c(=O)n1CCc1ccc(Cl)cc1)C(=O)NCCOC (stereo not drawn)	HCMV antiviral inconclusive (no result: HCV inh)
CCOC(=O)C1CCCN(C(=O)c2ccc3c(c2)N(C)C(=O)/C(=C/c2ccccc2Cl)S3)C1 (stereo not drawn)	HCV inh 11µM, FMDV inh inconclusive
c1ccc(-c2csc3ncnc(N4CCOCC4)c23)cc1	none
CCC1Sc2ccc(S(=O)(=O)Nc3ccc(OC)cc3)cc2NC1=O (stereo not drawn)	none (no result: Vaccinia mCherry, VACV Venus inh)
CCN1CCOC(=O)C1CC(=O)Nc1cc(C)cc(C)c1 (stereo not drawn)	Sm TGR block 18µM (no result: HCV inh)
